In PubChem BioAssay (EPA / NIEHS):
The source made the active and inactive calls. How the source made its calls: active means hit-call score of the fitted dose curve at least 0.9, where 1 is the maximum; inactive means score below 0.9.

What was measured:
Conditions in all cases: mRNA level, 48 h; actives raise or lower the signal
[1] = read-out: Cytochrome P450 4A22 (Homo sapiens) (UniProt Q5TCH4); assay: LTEA_HepaRG_CYP4A22: Life Technologies and Expression Analysis (LTEA) Assay for Cytochrome P450 4A22 (CYP4A22) using HepaRG (AID 2283495)
Procedure, shortened: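 qRT-PCR of CYP4A22 mRNA (Fluidigm TaqMan, normalized to three housekeeping genes) after 48 h chemical exposure of HepaRG cells; 8-point half-log series, top 100 uM, 0.5% DMSO vehicle. Bidirectional curve fitting vs DMSO baseline.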

[2] = read-out: Cytochrome P450 7A1 (Homo sapiens) (UniProt P22680); assay: LTEA_HepaRG_CYP7A1: Life Technologies and Expression Analysis (LTEA) Assay for Cytochrome P450 7A1 (CYP7A1) using HepaRG (AID 2283496)
Procedure, shortened: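 Gene expression endpoint in human HepaRG liver cells treated for 48 h with test chemicals (up to 100 uM, 0.5% DMSO). Values come from bidirectional concentration-response fitting versus DMSO.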

[3] = read-out: Glutathione S-Transferase (GSTA2), GSTA2 (gene 2939); assay: LTEA_HepaRG_GSTA2: Life Technologies and Expression Analysis (LTEA) Assay for Glutathione S-Transferase (GSTA2) using HepaRG (AID 2283497)
Procedure, shortened: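 Differentiated human HepaRG cells were exposed in duplicate for 48 h in serum-free induction medium, 8 points from 100 uM top in half-log steps, 0.5% DMSO. GSTA2 mRNA was measured by TaqMan qRT-PCR, normalized to ACTB, GAPDH and POLR2A; bidirectional fit versus DMSO.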

[4] = read-out: Glutamate-cysteine ligase catalytic (GCLC), GCLC (gene 2729); assay: LTEA_HepaRG_GCLC: Life Technologies and Expression Analysis (LTEA) Assay for Glutamate-cysteine ligase catalytic (GCLC) using HepaRG (AID 2283498)
Procedure, shortened: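 Differentiated HepaRG cells exposed 48 h in serum-free induction medium, eight-point half-log series topping at 100 uM in 0.5% DMSO, duplicates. GCLC mRNA by qRT-PCR normalized to ACTB, GAPDH and POLR2A, fitted bidirectionally versus DMSO.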

[5] = read-out: growth arrest and DNA damage 45 (GADD45G), GADD45G (gene 10912); assay: LTEA_HepaRG_GADD45G: Life Technologies and Expression Analysis (LTEA) Assay for growth arrest and DNA damage 45 (GADD45G) using HepaRG (AID 2283499)
Procedure, shortened: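 Differentiated human HepaRG cells in serum-free induction medium were exposed for 48 h to 8 half-log concentrations up to 100 uM in 0.5% DMSO, in duplicate. GADD45G mRNA was measured by TaqMan qRT-PCR, normalised to ACTB, GAPDH and POLR2A, and fitted bidirectionally against DMSO.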

[6] = read-out: Glutamate-cysteine ligase regulatory (GCLM), GCLM (gene 2730); assay: LTEA_HepaRG_GCLM: Life Technologies and Expression Analysis (LTEA) Assay for Glutamate-cysteine ligase regulatory (GCLM) using HepaRG (AID 2283500)
Procedure, shortened: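 Differentiated human HepaRG cells exposed 48 h in serum-free induction medium to 8-point half-log concentrations (top 100 uM, 0.5% DMSO), in duplicate. GCLM mRNA quantified by qRT-PCR, normalized to ACTB, GAPDH, POLR2A; bidirectional fitting versus DMSO.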

[7] = read-out: Glutathione S-transferase M3 (GSTM3), GSTM3 (gene 2947); assay: LTEA_HepaRG_GSTM3: Life Technologies and Expression Analysis (LTEA) Assay for Glutathione S-transferase M3 (GSTM3) using HepaRG (AID 2283501)
Procedure, shortened: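 Differentiated HepaRG cells in serum-free induction medium were exposed in duplicate for 48 h to 8 half-log concentrations up to 100 uM in 0.5% DMSO. GSTM3 mRNA was measured by TaqMan qRT-PCR, normalized to ACTB/GAPDH/POLR2A, and fitted bidirectionally versus DMSO.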

[8] = read-out: Heat shock 70 kDa protein 1 (HSPA1A), gene 3303; assay: LTEA_HepaRG_HSPA1A: Life Technologies and Expression Analysis (LTEA) Assay for Heat shock 70 kDa protein 1 (HSPA1A) using HepaRG (AID 2283502)
Procedure, shortened: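 Differentiated human HepaRG cells in serum-free induction medium were exposed in duplicate for 48 h to eight concentrations (top 100 uM, half-log steps, 0.5% DMSO). HSPA1A mRNA was quantified by qRT-PCR, normalized to ACTB, GAPDH and POLR2A, and fitted bidirectionally against DMSO.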

[9] = read-out: Hypoxia-inducible factor 1-alpha (Homo sapiens) (UniProt Q16665); assay: LTEA_HepaRG_HIF1A: Life Technologies and Expression Analysis (LTEA) Assay for Hypoxia-inducible factor 1 (HIF1A) Trancription factor using HepaRG (AID 2283503);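 further: HIF1A transcript by TaqMan qRT-PCR normalized to ACTB GAPDH and POLR2A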
Procedure, shortened: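 HepaRG, 48 h exposure, 8-pt half-log series from 100 uM, 0.5% DMSO vehicle, duplicates. Readout: HIF1A transcript by qRT-PCR (Fluidigm array), housekeeping-normalised. Bidirectional curve fit vs DMSO baseline.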

[10] = read-out: 3-Hydroxy-3-Methylglutaryl-CoA Synthase 2 (HMGCS2), HMGCS2 (gene 3158); assay: LTEA_HepaRG_HMGCS2: Life Technologies and Expression Analysis (LTEA) Assay for 3-Hydroxy-3-Methylglutaryl-CoA Synthase 2 (HMGCS2) using HepaRG (AID 2283504)
Procedure, shortened: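 Differentiated human HepaRG cells were exposed in duplicate for 48 h in serum-free induction medium to eight concentrations (top 100 uM, half-log steps, 0.5% DMSO). HMGCS2 mRNA was quantified by TaqMan qRT-PCR, normalised to ACTB, GAPDH and POLR2A, then fitted bidirectionally against DMSO.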

HGF (gene 3082) = assay: LTEA_HepaRG_HGF: Life Technologies and Expression Analysis (LTEA) Assay for Hepatocyte Growth Facto (HGF) using HepaRG (AID 2283505)
Procedure, shortened: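 Differentiated human HepaRG cells in serum-free induction medium were exposed in duplicate for 48 h to eight concentrations (top 100 uM, half-log steps, 0.5% DMSO). HGF mRNA was quantified by qRT-PCR, normalized to ACTB, GAPDH and POLR2A.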

[11] = read-out: Insulin Like Growth Factor 1 (IGF1), IGF1 (gene 3479); assay: LTEA_HepaRG_IGF1: Life Technologies and Expression Analysis (LTEA) Assay for Insulin Like Growth Factor 1 (IGF1) using HepaRG (AID 2283506)
Procedure, shortened: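 Differentiated human HepaRG cells were dosed for 48 h in serum-free induction medium with 0.5% DMSO, eight half-log concentrations up to 100 uM, in duplicate. IGF1 mRNA was quantified by qRT-PCR normalized to ACTB, GAPDH, POLR2A; bidirectional fitting versus DMSO.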

[12] = read-out: Intercellular Adhesion Molecule 1 (ICAM1), ICAM1 (gene 3383); assay: LTEA_HepaRG_ICAM1: Life Technologies and Expression Analysis (LTEA) Assay for Intercellular Adhesion Molecule 1 (ICAM1) using HepaRG (AID 2283507)
Procedure, shortened: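 Differentiated HepaRG cells in serum-free induction medium were exposed in duplicate for 48 h to eight half-log concentrations up to 100 uM in 0.5% DMSO. Transcript levels were measured by qRT-PCR normalized to ACTB, GAPDH and POLR2A; bidirectional fits relative to DMSO.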

[13] = read-out: Insulin-like growth factor-binding protein 1 (IGFBP1), IGFBP1 (gene 3484); assay: LTEA_HepaRG_IGFBP1: Life Technologies and Expression Analysis (LTEA) Assay for Insulin-like growth factor-binding protein 1 (IGFBP1) using HepaRG (AID 2283508)
Procedure, shortened: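 Differentiated human HepaRG cells in serum-free induction medium were exposed in duplicate for 48 h to eight concentrations, top 100 uM with half-log dilutions, in 0.5% DMSO. Transcript levels came from qRT-PCR normalised to ACTB, GAPDH and POLR2A, fitted bidirectionally against DMSO.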

[14] = read-out: Interleukin 6 (IL6), IL6 (gene 3569); assay: LTEA_HepaRG_IL6: Life Technologies and Expression Analysis (LTEA) Assay for Interleukin 6 (IL6) using HepaRG (AID 2283509)
Procedure, shortened: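 HepaRG cells exposed in duplicate for 48 h to eight half-log concentrations, top 100 uM, in 0.5% DMSO serum-free induction medium. mRNA measured by qRT-PCR, normalized to ACTB, GAPDH and POLR2A. Bidirectional fit versus DMSO.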

[15] = read-out: Interleukin 6 Receptor (IL6R), IL6R (gene 3570); assay: LTEA_HepaRG_IL6R: Life Technologies and Expression Analysis (LTEA) Assay for Interleukin 6 Receptor (IL6R) using HepaRG (AID 2283510)
Procedure, shortened: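 Differentiated human HepaRG cells, plated 48 h then switched to serum-free induction medium, were dosed in duplicate for 48 h at eight half-log concentrations up to 100 uM in 0.5% DMSO. IL6R mRNA quantified by qRT-PCR, normalized to ACTB/GAPDH/POLR2A; bidirectional fit versus DMSO.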

[16] = read-out: Potassium channel subfamily K member 1 (KCNK1), KCNK1 (gene 3775); assay: LTEA_HepaRG_KCNK1: Life Technologies and Expression Analysis (LTEA) Assay for Potassium channel subfamily K member 1 (KCNK1) using HepaRG (AID 2283511)
Procedure, shortened: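 Differentiated HepaRG cells, 48 h exposure in serum-free induction medium with 0.5% DMSO; 8 concentrations, half-log from 100 uM, duplicate. KCNK1 mRNA by qRT-PCR, normalized to ACTB, GAPDH, POLR2A; bidirectional fit vs DMSO.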

[17] = read-out: Keratin 19 (KRT19), KRT19 (gene 3880); assay: LTEA_HepaRG_KRT19: Life Technologies and Expression Analysis (LTEA) Assay for Keratin 19 (KRT19) using HepaRG (AID 2283512)
Procedure, shortened: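 Differentiated human HepaRG cells, plated 48 h, were exposed in duplicate for 48 h in serum-free induction medium to eight half-log concentrations up to 100 uM in 0.5% DMSO. KRT19 mRNA was quantified by qRT-PCR, normalized to ACTB, GAPDH and POLR2A, and fitted bidirectionally versus DMSO.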

[18] = read-out: JUN Transcription Factor, JUN (gene 3725); assay: LTEA_HepaRG_JUN: Life Technologies and Expression Analysis (LTEA) Assay for JUN Transcription Factor using HepaRG (AID 2283513)
Procedure, shortened: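 Differentiated HepaRG cells were exposed to chemicals for 48 h in serum-free induction medium, 8 concentrations from 100 uM in half-log steps, 0.5% DMSO vehicle, in duplicate. JUN mRNA was quantified by TaqMan qRT-PCR, normalized to ACTB, GAPDH, POLR2A.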

[19] = read-out: Lipase C (LIPC), LIPC (gene 3990); assay: LTEA_HepaRG_LIPC: Life Technologies and Expression Analysis (LTEA) Assay for Lipase C (LIPC) using HepaRG (AID 2283514)
Procedure, shortened: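 HepaRG cells, 48 h after plating, treated in duplicate for 48 h in serum-free induction medium over 8 half-log concentrations from 100 uM, 0.5% DMSO. LIPC mRNA by TaqMan qRT-PCR normalized to ACTB/GAPDH/POLR2A; bidirectional fit versus DMSO.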

Measured: outcome

Sequence of Hypoxia-inducible factor 1-alpha (Homo sapiens) (Q16665 whole entry, looked up): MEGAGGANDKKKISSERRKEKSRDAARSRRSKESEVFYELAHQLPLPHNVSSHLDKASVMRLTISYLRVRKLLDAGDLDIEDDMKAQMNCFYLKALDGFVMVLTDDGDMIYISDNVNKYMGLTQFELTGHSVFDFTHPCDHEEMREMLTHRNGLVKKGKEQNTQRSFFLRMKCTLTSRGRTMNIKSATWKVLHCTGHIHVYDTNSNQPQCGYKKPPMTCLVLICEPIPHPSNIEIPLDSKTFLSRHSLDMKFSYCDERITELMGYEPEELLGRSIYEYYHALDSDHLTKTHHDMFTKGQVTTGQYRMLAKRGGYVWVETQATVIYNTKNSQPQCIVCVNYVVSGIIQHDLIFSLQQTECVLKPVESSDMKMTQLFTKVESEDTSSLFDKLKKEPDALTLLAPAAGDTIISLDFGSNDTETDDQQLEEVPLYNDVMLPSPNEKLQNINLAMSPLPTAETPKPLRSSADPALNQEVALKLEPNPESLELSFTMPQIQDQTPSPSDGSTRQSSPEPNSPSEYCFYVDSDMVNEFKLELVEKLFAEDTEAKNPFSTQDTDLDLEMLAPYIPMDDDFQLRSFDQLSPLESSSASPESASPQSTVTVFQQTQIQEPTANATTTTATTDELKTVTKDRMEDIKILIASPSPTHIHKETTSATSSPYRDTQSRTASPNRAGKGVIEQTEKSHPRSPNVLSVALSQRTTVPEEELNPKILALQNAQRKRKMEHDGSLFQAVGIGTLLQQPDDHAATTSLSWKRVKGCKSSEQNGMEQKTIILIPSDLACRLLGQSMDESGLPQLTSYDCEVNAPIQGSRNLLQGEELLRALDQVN

O=[N+]([O-])c1ccc(Cl)cc1
inactive: all assays above
